Results filed as inconclusive are left out. Entries that show only a call come without a potency. Activity calls are given as the source filed them. The call rests on the fitted dose curve; in most records, active means well fitted curve in the direction sought with a large enough effect; inconclusive means small, poorly fitted or top-dose-only effect, or another doubt; inactive means no such curve, though single readings can be large; an effect the other way counts as inactive or inconclusive.
Assays:
MKL-2 = experiment: qHTS assay to identify novel small-molecules to repurpose for Merkel cell carcinoma treatment (AID 1296009); details: MCC and control cell lines, CellTiter-Glo viability, 72 h; series mostly up to 46 µM; further: nearly all actives have a fitted effect of over 60% in size; further: potency means the concentration at half of the fitted maximal effect
Method in brief: (§1)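 Cell viability measured by CellTiter-Glo following 72 hr compound treatment at 37 degree celsius, with NPC and MIPE libraries tested in 8- and 11-point concentration series.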

UISO = experiment: as above; details: MCC and control cell lines, CellTiter-Glo viability, 72 h; series mostly up to 46 µM
Method in brief: as §1

WaGa = experiment: as above; details: MCC and control cell lines, CellTiter-Glo viability, 72 h; series mostly up to 46 µM
Method in brief: as §1

C33A = experiment: Primary qHTS to identify gynecologic anti-cancer compounds using libraries of approved drugs and bioactive compounds (AID 1345084); details: Gynecologic cancer cell panel viability, ATPlite luminescence, 48 h; series mostly up to 57.5 µM; further: nearly all actives have a fitted effect of over 55% in size
Method in brief: (§2)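 Five-concentration response, 48 h; readout is ATP-driven luciferase luminescence.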

CASKI = experiment: as above; details: Gynecologic cancer cell panel viability, ATPlite luminescence, 48 h; series mostly up to 57.5 µM
Method in brief: as §2

Es-2 = experiment: as above; details: Gynecologic cancer cell panel viability, ATPlite luminescence, 48 h; series mostly up to 57.5 µM
Method in brief: as §2

HeLa = experiment: as above; details: Gynecologic cancer cell panel viability, ATPlite luminescence, 48 h; series mostly up to 57.5 µM
Method in brief: as §2

Hek293T = experiment: as above; details: Gynecologic cancer cell panel viability, ATPlite luminescence, 48 h, control line for the selectivity index; series mostly up to 57.5 µM
Method in brief: as §2

JEG-3 = experiment: as above; details: Gynecologic cancer cell panel viability, ATPlite luminescence, 48 h; series mostly up to 57.5 µM
Method in brief: as §2

OV90 = experiment: as above; details: Gynecologic cancer cell panel viability, ATPlite luminescence, 48 h; series mostly up to 57.5 µM
Method in brief: as §2

PA-1 = experiment: as above; details: Gynecologic cancer cell panel viability, ATPlite luminescence, 48 h; series mostly up to 57.5 µM
Method in brief: as §2

SKOV3 = experiment: as above; details: Gynecologic cancer cell panel viability, ATPlite luminescence, 48 h; series mostly up to 57.5 µM
Method in brief: as §2

Tov-21-G = experiment: as above; details: Gynecologic cancer cell panel viability, ATPlite luminescence, 48 h; series mostly up to 57.5 µM
Method in brief: as §2

Tov112D = experiment: as above; details: Gynecologic cancer cell panel viability, ATPlite luminescence, 48 h; series mostly up to 57.5 µM
Method in brief: as §2

[1] = Drug repurposing screens with cells derived from glioblastoma tumor samples (AID 1345199); details: GBM patient neurospheres viability, ATP luminescence, 48 h; further: nearly all actives have a fitted effect of over 40% in size; further: potency means the concentration at half of the fitted maximal effect
Method in brief: (§3)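 Primary testing used CD133+ neurospheres from four GBM patients, seven concentrations, 48 h exposure and ATP-based viability; confirmation added three slower-growing patient lines.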

astro = experiment: as above; details: viability, ATP luminescence, 48 h; series mostly up to 45.9 µM
Method in brief: as §3

CAOV3 = experiment: Primary qHTS to identify gynecologic anti-cancer compounds using libraries of approved drugs and bioactive compounds (AID 1345084); details: Gynecologic cancer cell panel viability, ATPlite luminescence, 48 h; series mostly up to 57.5 µM; further: nearly all actives have a fitted effect of over 55% in size
Method in brief: as §2

[2] = at 20 µM (top of the series), tumour line C
[3] = at 21.2 µM (top of the series), tumour line B
[4] = at 21.2 µM (top of the series), tumour line D
[5] = at 21.3 µM (top of the series), tumour line A
[6] = at 45.9 µM (top of the series), tumour line B
[7] = at 45.9 µM (top of the series), tumour line D
[8] = at 46.1 µM (top of the series), tumour line C
[9] = at 46 µM (top of the series), tumour line A

CC1(C)O[C@@H]2C[C@H]3[C@@H]4C[C@H](F)C5=CC(=O)CC[C@]5(C)[C@H]4[C@@H](O)C[C@]3(C)[C@]2(C(=O)CO)O1
Potency (MKL-2): inactive | Potency (UISO): inactive | Potency (WaGa): inactive | Potency (C33A): inactive | Potency (CASKI): inactive | Potency (Es-2): inactive | Potency (HeLa): inactive | Potency (Hek293T): inactive | Potency (JEG-3): inactive | Potency (OV90): inactive | Potency (PA-1): inactive | Potency (SKOV3): inactive | Potency (Tov-21-G): inactive | Potency (Tov112D): inactive | activity, negative = cell killing [1, 2]: -16.9% (inactive) | activity, negative = cell killing [1, 3]: -8.1% (inactive) | activity, negative = cell killing [1, 4]: -28% (inactive) | activity, negative = cell killing [1, 5]: -15.3% (inactive) | Potency (astro): inactive

C[C@@H]1C[C@H]2[C@@H]3CCC4=CC(=O)C=C[C@]4(C)[C@@]3(F)[C@@H](O)C[C@]2(C)[C@H]1C(=O)CO
Potency (MKL-2): inactive | Potency (UISO): inactive | Potency (WaGa): inactive | Potency (C33A): inactive | Potency (CASKI): inactive | Potency (Es-2): inactive | Potency (HeLa): inactive | Potency (Hek293T): inactive | Potency (JEG-3): inactive | Potency (OV90): inactive | Potency (PA-1): inactive | Potency (SKOV3): inactive | Potency (Tov-21-G): inactive | Potency (Tov112D): inactive | activity, negative = cell killing [1, 6]: -17.3% (inactive) | activity, negative = cell killing [1, 7]: -7.25% (inactive) | activity, negative = cell killing [1, 8]: 1.19% (inactive) | Potency (astro): inactive

COc1cc(OC)cc(OC)c1
Potency (MKL-2): inactive | Potency (UISO): inactive | Potency (WaGa): inactive | Potency (C33A): inactive | Potency (CASKI): inactive | Potency (Es-2): inactive | Potency (HeLa): inactive | Potency (Hek293T): inactive | Potency (JEG-3): inactive | Potency (OV90): inactive | Potency (PA-1): inactive | Potency (SKOV3): inactive | Potency (Tov-21-G): inactive | Potency (Tov112D): inactive | activity, negative = cell killing [1, 6]: -3.53% (inactive) | activity, negative = cell killing [1, 7]: 7.76% (inactive) | activity, negative = cell killing [1, 9]: -12.5% (inactive) | activity, negative = cell killing [1, 8]: -1.01% (inactive) | Potency (astro): inactive

CC1(C)O[C@@H]2C[C@H]3[C@@H]4CCC5=CC(=O)CC[C@]5(C)[C@@]4(F)[C@@H](O)C[C@]3(C)[C@]2(C(=O)CCl)O1
Potency (MKL-2): inactive | Potency (UISO): inactive | Potency (WaGa): inactive | Potency (C33A): inactive | Potency (CAOV3): inactive | Potency (CASKI): inactive | Potency (Es-2): inactive | Potency (HeLa): inactive | Potency (Hek293T): inactive | Potency (JEG-3): inactive | Potency (PA-1): inactive | Potency (SKOV3): inactive | Potency (Tov-21-G): inactive | Potency (Tov112D): inactive | activity, negative = cell killing [1, 2]: -1.51% (inactive) | activity, negative = cell killing [1, 3]: -4.88% (inactive) | activity, negative = cell killing [1, 4]: 2.26% (inactive) | activity, negative = cell killing [1, 5]: 3.38% (inactive) | Potency (astro): inactive

CCCCOc1ccc(OCCCN2CCOCC2)cc1
Potency (MKL-2): inactive | Potency (UISO): inactive | Potency (WaGa): inactive | Potency (C33A): inactive | Potency (CAOV3): inactive | Potency (CASKI): inactive | Potency (Es-2): inactive | Potency (HeLa): inactive | Potency (Hek293T): inactive | Potency (JEG-3): inactive | Potency (OV90): inactive | Potency (PA-1): inactive | Potency (SKOV3): inactive | Potency (Tov-21-G): inactive | Potency (Tov112D): inactive | activity, negative = cell killing [1, 2]: -6.83% (inactive) | Potency ([1]; tumour line A): 4470 nM (active) | Potency (astro): inactive

COc1c2occc2c(OC)c2c(=O)cc(C)oc12
Potency (MKL-2): inactive | Potency (UISO): inactive | Potency (WaGa): inactive | Potency (C33A): inactive | Potency (CAOV3): inactive | Potency (CASKI): inactive | Potency (Es-2): inactive | Potency (HeLa): inactive | Potency (JEG-3): inactive | Potency (OV90): inactive | Potency (PA-1): inactive | Potency (SKOV3): inactive | Potency (Tov-21-G): inactive | Potency (Tov112D): inactive | activity, negative = cell killing [1, 2]: -11.9% (inactive) | activity, negative = cell killing [1, 3]: -15.3% (inactive) | activity, negative = cell killing [1, 4]: -6.87% (inactive)

CCCC(=O)Nc1ccc(OCC(O)CNC(C)C)c(C(C)=O)c1 (configuration not stated)
Potency (MKL-2): inactive | Potency (UISO): inactive | Potency (WaGa): inactive | Potency (C33A): inactive | Potency (CASKI): inactive | Potency (Es-2): inactive | Potency (HeLa): inactive | Potency (Hek293T): inactive | Potency (JEG-3): inactive | Potency (OV90): inactive | Potency (PA-1): inactive | Potency (SKOV3): inactive | Potency (Tov-21-G): inactive | Potency (Tov112D): inactive | activity, negative = cell killing [1, 2]: -9.42% (inactive) | activity, negative = cell killing [1, 3]: -3.87% (inactive) | activity, negative = cell killing [1, 4]: 11% (inactive) | Potency (astro): inactive

CC(C)(C)NC(=O)[C@@H]1CN(Cc2cccnc2)CCN1C[C@@H](O)C[C@@H](Cc1ccccc1)C(=O)N[C@H]1c2ccccc2C[C@H]1O
Potency (MKL-2): inactive | Potency (UISO): inactive | Potency (WaGa): inactive | Potency (C33A): inactive | Potency (CAOV3): inactive | Potency (CASKI): inactive | Potency (Es-2): inactive | Potency (HeLa): inactive | Potency (Hek293T): inactive | Potency (JEG-3): inactive | Potency (OV90): inactive | Potency (PA-1): inactive | Potency (Tov-21-G): inactive | Potency (Tov112D): inactive

CCN1CCC[C@H]1CNC(=O)c1c(OC)ccc(Br)c1OC
Potency (MKL-2): inactive | Potency (UISO): inactive | Potency (WaGa): inactive | Potency (C33A): inactive | Potency (CAOV3): inactive | Potency (CASKI): inactive | Potency (Es-2): inactive | Potency (HeLa): inactive | Potency (Hek293T): inactive | Potency (JEG-3): inactive | Potency (OV90): inactive | Potency (PA-1): inactive | Potency (Tov-21-G): inactive | Potency (Tov112D): inactive | activity, negative = cell killing [1, 6]: -5.99% (inactive) | activity, negative = cell killing [1, 7]: -23.8% (inactive) | activity, negative = cell killing [1, 8]: -7.43% (inactive)

CCCCC1=NC2(CCCC2)C(=O)N1Cc1ccc(-c2ccccc2-c2nn[nH]n2)cc1
Potency (MKL-2): inactive | Potency (UISO): inactive | Potency (WaGa): inactive | Potency (C33A): inactive | Potency (CAOV3): inactive | Potency (CASKI): inactive | Potency (Es-2): inactive | Potency (HeLa): inactive | Potency (Hek293T): inactive | Potency (JEG-3): inactive | Potency (OV90): inactive | Potency (PA-1): inactive | Potency (Tov-21-G): inactive | Potency (Tov112D): inactive | activity, negative = cell killing [1, 6]: -9.67% (inactive) | activity, negative = cell killing [1, 7]: -0.133% (inactive) | activity, negative = cell killing [1, 9]: -12.9% (inactive) | activity, negative = cell killing [1, 8]: 8.98% (inactive)

O=C(N/N=C/c1ccccc1O)c1ccncc1
Potency (MKL-2): 750 nM (active) | Potency (UISO): 750 nM (active) | Potency (WaGa): 2660 nM (active) | Potency (C33A): inactive | Potency (CAOV3): inactive | Potency (HeLa): inactive | Potency (Hek293T): inactive | Potency (JEG-3): inactive | Potency (SKOV3): inactive | activity, negative = cell killing [1, 7]: 0.44% (inactive) | Potency ([1]; tumour line B): 17800 nM (active) | Potency (astro): inactive

CC(=O)Oc1ccc(C(=C2CCCCC2)c2ccc(OC(C)=O)cc2)cc1
Potency (MKL-2): inactive | Potency (UISO): inactive | Potency (WaGa): inactive | Potency (C33A): inactive | Potency (CAOV3): inactive | Potency (CASKI): inactive | Potency (Es-2): inactive | Potency (HeLa): inactive | Potency (Hek293T): inactive | Potency (JEG-3): inactive | Potency (PA-1): inactive | Potency (SKOV3): inactive | Potency (Tov-21-G): inactive | Potency (Tov112D): inactive | activity, negative = cell killing [1, 6]: -19.5% (inactive) | activity, negative = cell killing [1, 7]: -13.6% (inactive) | activity, negative = cell killing [1, 9]: -21.3% (inactive) | Potency (astro): inactive

— PubChem BioAssay (NCATS)
